From PubChem BioAssay AID1159583 (ICCB-Longwood Screening Facility, Harvard Medical School, 2016) come the findings set out here.

SMILES strings stand for the structures. Where “and” joins values, the source holds several entries; their conditions need not be identical. Equal entries are not always repeated. Out of some 300,000 compounds screened, about 310 (0.1%) were called active. Rule as the data show it: active = fluorescence inhibition mostly above about 23% (no sharp cut-off); inactive = mostly below about 17%. The list comes from a sample in which actives are over-represented; it also holds similar structures and randomly drawn compounds.

The assay in a line: hypoxia reporter signal reduction in M. tuberculosis – fluorescence, absorbance growth readout, primary screen (AID 1159583). Particulars: M. tuberculosis hypoxia-regulated fluorescent reporter, stronger effect = higher value, concentration not given here; growth inhibition: measured here: M. tuberculosis growth (absorbance).
As for `COc1ccc(C=NNC(=O)c2ccccc2OC)cc1COc1ccccc1[N+](=O)[O-]`, the fluorescence inhibition is 1.62% (inactive) and the growth inhibition came out at -1.45%.
The like results for `CCOc1cccc(C=NN2C(C)CCCC2C)c1O` (configuration not stated) were, in that order, -2.33% (inactive) and -0.595%.
The like results for `COc1ccc(C=NNc2c(Cl)cc(Cl)cc2Cl)cc1CN1CCOCC1` were, in that order, -4.05% (inactive) and 12.6%.
The like results for `CC1CC2C3CCC4=CC(=O)C=C[C@]4(C)[C@@]3(F)C(O)C[C@]2(C)C1C(=O)CO` (some centres not stated) were, in that order, -3.35% (inactive) and 0.308%.
For `CC(=NNC(=O)c1cc(-c2cccc([N+](=O)[O-])c2)n[nH]1)c1ccc(F)cc1`, the fluorescence inhibition is 14.8% (inactive) and the growth inhibition turned out to be -5.45%.
The matching figures for `O=C1C2CC3C=CC2(O3)C2OCCCN12` (configuration not stated): 8.99% (inactive) and 11.9%.
For the molecule `COc1ccccc1C=NNC(=O)CCn1cnc2ccccc21`, the fluorescence inhibition is 4.69% (inactive) and the growth inhibition worked out at -0.174%.
The matching figures for `C=CCn1c(SCc2ccc(C(=O)NCCO)cc2)nc2ccccc2c1=O`: 9.54% (inactive) and 8.96%.
Turning to `CCOC(=O)C1=C(C)CC(=NNC(=O)c2ccccc2O)CC1`, the fluorescence inhibition is 19.7% (inactive) and the growth inhibition amounted to 25.6%.
The matching figures for `O=C(Cc1cccs1)NN=C/C=C/c1ccco1`: 8.6% (inactive) and 14.2%.
The matching figures for `Cc1cc(C(=O)NN=Cc2cn[nH]c2-c2ccccc2)cs1`: -3.45% (inactive) and -1.59%.
In the case of `CCOC(=O)C1=C(N)n2c(sc(=Cc3ccncc3)c2=O)=C(C(=O)OCC)C1c1ccncc1` (configuration not stated), the fluorescence inhibition is -2.3% (inactive) and the growth inhibition was -3.45%.
The like results for `CN1C(=O)/C(=C/C=C2\SCCN2C)OC1=S` were, in that order, -23.3% (inactive) and 5.47%.
The matching figures for `CSc1ccc(C=NNC(=O)CNc2ccc3ccccc3c2)cc1`: 3.37% (inactive) and -2.84%.
On to `COc1cccc(C(=O)NN=C(c2ccccc2)c2ccccn2)c1`, for which the fluorescence inhibition was 5% (inactive) and the growth inhibition was 11%.
Take `Nc1nonc1C(=O)NN=Cc1ccc([N+](=O)[O-])o1`: the fluorescence inhibition is 52.4% (active) and the growth inhibition is 31.3%.
For `O=C1/C(=C\c2cccnc2)CN(Cc2ccccc2)C/C1=C\c1cccnc1`, the fluorescence inhibition is 53.7% (active) and the growth inhibition is 35.7%.
The matching figures for `CC(C)C(=NNC(=O)Nc1ccccc1)c1ccccc1`: 3.82% (inactive) and 6.86%.
The like results for `OCC1OC(O)C(O)C1O` (configuration not stated) were, in that order, 1.54% (inactive) and -8.94%.
Turning to `Cc1cc(C(=O)NN=Cc2ccc3ccccc3c2)n[nH]1`, the fluorescence inhibition was 7.06% (inactive) and the growth inhibition worked out at -3.88%.
Regarding `COc1cc(C=NNC(=O)C(=O)NCc2cccnc2)cc(OC)c1OC`, the fluorescence inhibition is 11.1% (inactive) and the growth inhibition is 2.3%.
Turning to `CN1CCN(C(=O)C2=CC(c3ccccc3)CC(OCc3ccc(CO)cc3)O2)CC1` (configuration not stated), the fluorescence inhibition is 10.4% (inactive) and -0.342% (inactive); the growth inhibition is 12.8% and -5.24%.
On to `COc1cc(C=NNC(=S)NCc2ccccc2)ccc1OCC#N`, for which the fluorescence inhibition is 8.67% (inactive) and the growth inhibition came out at 7.58%.
The matching figures for `C=C1CCN(C(C(=O)NCc2ccc(OC)cc2)C(C)C)S(=O)(=O)c2ccccc21` (configuration not stated): 1.86% (inactive) and 4.01%.
The like results for `COc1ccc(C2CC=C(C(=O)O)C(c3ccccc3F)N2S(=O)(=O)c2ccc(C)cc2)cc1OC` (configuration not stated) were, in that order, 19.4% (inactive) and 4.47%.
The like results for `Cn1cc([N+](=O)[O-])c(C(=O)NN=Cc2ccc([N+](=O)[O-])cc2)n1` were, in that order, -5.59% (inactive) and 5.33%.
With `N#CC(=Cc1ccc(O)c(O)c1)C(=O)c1ccc(O)c(O)c1`, the fluorescence inhibition is -0.458% (inactive) and the growth inhibition is -7.09%.
The matching figures for `C=CCNC(=S)NN=Cc1ccc(-c2cc(Cl)ccc2Cl)o1`: 6.01% (inactive) and 7.37%.
The like results for `COc1ccc(Cl)cc1C(=O)NN=Cc1ccc(N2CCOCC2)cc1` were, in that order, -1.94% (inactive) and 6.35%.
The like results for `COc1cccc(C=NNC(=O)CSCC(=O)Nc2ccccc2)c1O` were, in that order, 0.94% (inactive) and 11.7%.
For `COc1ccccc1C=NNC(=O)c1ccc2c(c1)OCO2`, the fluorescence inhibition was 14.7% (inactive) and the growth inhibition is 5.14%.
For the molecule `CC(=NO)C(C)(C)Nc1cccc(F)c1`, the fluorescence inhibition is -1.15% (inactive) and the growth inhibition turned out to be 4.49%.
The like results for `CCC(C)CCN1C(Nc2ccccc2)=NCC1CC(C)C` (configuration not stated) were, in that order, 2.94% (inactive) and 9.85%.
The matching figures for `C=CCn1c(SCC(=O)NC(=O)Cc2ccccc2)nc2ccccc2c1=O`: 23.4% (active) and 56.9%.
With `C=C1CCN(C(C)C(=O)NCc2ccc(OC)cc2)S(=O)(=O)c2ccccc21` (configuration not stated), the fluorescence inhibition was 19.8% (inactive) and the growth inhibition worked out at 12.8%.
The matching figures for `Cc1ccc(C=NNC(=O)CCCOc2ccc(Cl)cc2Cl)cc1[N+](=O)[O-]`: 1.7% (inactive) and 5.81%.
The like results for `C=C1CC(C(=O)NN=Cc2ccc(O)cc2)C1` were, in that order, 2.24% (inactive) and 7.43%.
The like results for `COC(=O)[C@]1(Cc2ccccc2)NC(c2ccc(-c3cccc(Cl)c3)c(OC)c2)C2C(=O)N(C)C(=O)C21` (some centres not stated) were, in that order, 1.8% (inactive) and 8.95%.
With `CCc1ccc(C=NNC(=O)c2ccccn2)cc1`, the fluorescence inhibition is 9.62% (inactive) and the growth inhibition worked out at 15.4%.
The matching figures for `Cc1ccc(C2C3C(=O)N(C)C(=O)C3[C@]3(C)C(=O)N(CC4CC4)CC(=O)N23)o1` (some centres not stated): 3.26% (inactive) and -2.47%.
With `CCc1ccc(S(=O)(=O)NN=Cc2ccc3c(c2)OCO3)cc1`, the fluorescence inhibition is 1.76% (inactive) and the growth inhibition is -2.08%.
